Only some compounds are listed: those with a hit (about 2.4% of all), similar ones and a draw of the others.
D2 antag: D2 dopamine receptor (human) antagonism | HEK293 TREx D2 cells, calcium flux, dopamine EC80 | inhibition, % at 10 µM | 2% of 340,000 active | AID 485344; in the data active = inhibition above about 30%; inactive = below that, where a call was filed
Target sequence (P14416 whole entry, looked up): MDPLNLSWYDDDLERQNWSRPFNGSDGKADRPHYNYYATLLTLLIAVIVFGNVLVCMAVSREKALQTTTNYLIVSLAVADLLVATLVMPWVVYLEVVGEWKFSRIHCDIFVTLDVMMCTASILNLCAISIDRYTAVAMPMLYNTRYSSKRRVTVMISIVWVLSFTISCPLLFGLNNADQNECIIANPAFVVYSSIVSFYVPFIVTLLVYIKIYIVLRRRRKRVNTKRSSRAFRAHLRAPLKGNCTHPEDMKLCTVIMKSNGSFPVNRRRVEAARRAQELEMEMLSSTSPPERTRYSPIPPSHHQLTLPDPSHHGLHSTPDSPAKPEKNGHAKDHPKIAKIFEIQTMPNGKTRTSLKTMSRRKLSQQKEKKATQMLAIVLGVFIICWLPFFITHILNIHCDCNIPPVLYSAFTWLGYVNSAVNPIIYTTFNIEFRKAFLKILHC
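Cells plated overnight at 30 C with tetracycline; no-wash calcium dye, 30–90 min RT; 10 s baseline; compound pinned; 180 s read; EC80 dopamine added; another 180 s read.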
D2 ag-1: agonists of human D2 dopamine receptor; 0.53% of 340,000 active; activation, % at 2 µM; P14416; HEK293 T-REx D2 cells, calcium flux agonist mode; AID 485358;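 active = activation over 3 SD above normal in the single-dose calcium agonist read, cut at about 30% in these data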
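Calcium-flux readout, 1 cycle/sec over 180 s following compound pin transfer, in inducible HEK293 Trex D2 cells (force-coupled); dopamine controls included. Positive calcium responses during this window marked compounds as potential agonists.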
D2 PAM-1: positive allosteric modulators of human D2 dopamine receptor. 0.34% of 340,000 active. AID 485347. P14416. HEK293 T-REx D2, calcium flux, EC20 dopamine potentiation. potentiation, % at 10 µM;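 active = potentiation over 3 SD above the plate norm, cut at about 30% in these data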
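Using a no-wash calcium dye in inducible, force-coupled HEK293 Trex cells expressing D2, we tracked fluorescence each second for 180 s after compound, then for 180 s after EC20 dopamine to detect augmented signalling.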
D2 ag-2: human D2 receptor agonism in beta-arrestin assay | 0.084% of 360,000 active | P14416 | DiscoveRx PathHunter D2 beta-arrestin, luminescence, 90 min; 100% = 57 uM dopamine signal | activation, % (concentration not given with the values); in the data active = activation above about 40%; inconclusive = between about 15% and that limit
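DiscoveRx PathHunter D2 beta-arrestin cells (2,100/well) attached overnight, then compound-stimulated 90 min at 37 C in HBSS/10 mM HEPES/0.1% Tween-20 buffer; beta-galactosidase complementation read by luminescence after 1 h at ambient temperature. Dopamine 57 uM final (EC100) as control.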
D2 PAM-2: positive allosteric modulators of human D2 dopamine receptor; P14416; DiscoveRx D2 beta-arrestin cells, luminescence, 90 min; 100% = 57 uM dopamine signal; potentiation, % (test concentration not listed); AID 624464; 0.23% of 360,000 active; in the data active = potentiation above about 50%; inconclusive = mostly about 30% to 49%
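PathHunter beta-arrestin assay in DiscoveRx D2 cells. Compounds were added with an EC20 of dopamine (50 nM final) for 90 min at 37 deg C. Luminescence was read 1 h after detection reagent, with 57 uM dopamine as the EC100 control.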
Hits are given with their value; – = inactive; ? = inconclusive; · = no result shown; ! = a repeat was not active.

SMILES | D2 antag | D2 ag-1 | D2 PAM-1 | D2 ag-2 | D2 PAM-2
CCN(CC(=O)Nc1ccccc1C(F)(F)F)C(=O)c1ccc(-n2nc(C)c(CCC(=O)OC)c2C)cc1 | · | · | · | – | –
CC(=O)Nc1ccc(N/C(N)=N/c2nc(C)cc(C)n2)cc1 | – | – | – | – | –
COc1ccc(-n2nc(C(=O)N3CCN(c4ccccc4OC)CC3)c3c4ccccc4n(C)c3c2=O)cc1Cl | · | – | – | · | ·
COc1ccc(N2C(=O)CSC23CCCCC3)cc1 | 33.1 | – | – | – | –
COc1cc(OC)cc(C(=O)NC(=S)Nc2nc(-c3cc4ccccc4o3)cs2)c1 | – | – | – | – | –
CC1(C)CC(=O)c2sc(NS(=O)(=O)Cc3ccccc3)nc2C1 | – | – | 34.2 | – | –
O=C(CN1CCN(CCC(=O)Nc2ccccc2F)CC1)Nc1ccc(Cl)cc1 | 129 | – | – | – | –
CCCCCOc1ccccc1Cn1c(=O)oc2ccc(C)cc21 | · | – | – | · | ·
Cc1ccc(-c2nnc(Nc3ccc(O)cc3)c3ccccc23)cc1S(=O)(=O)N1CCCCC1 | · | – | – | · | ·
Cc1cc(NC(=O)C2CCN(S(=O)(=O)Cc3ccccc3)CC2)ccc1-n1cnnn1 | 30.4 | – | – | – | –
N#CCCn1cc(CNC2CCC(O)CC2)c2ccccc21 (stereo not drawn) | – | – | 30.1 | – | –
COC(=O)/C(C#N)=C1/SC=C(C)N1c1ccccc1 | · | · | 34 | – | –
CCc1nnc2c(Nc3cccc(F)c3)nc3ccc(C(=O)c4ccccc4)cc3n12 | · | – | – | · | ·
NC(=O)c1nsc(C(=O)N(c2ccccc2)C(C(=O)NCc2ccc(F)cc2)c2ccco2)c1N (stereo not drawn) | · | · | · | – | –
OC(COCc1cccs1)CN1CCN(c2ccccc2Cl)CC1 (stereo not drawn) | · | · | – | – | –
COc1ccc(N(CC(=O)Nc2cccnc2)S(=O)(=O)c2ccc(C)cc2)cc1Cl | – | – | · | – | –
O=S1(=O)CC(N2CCN(c3ncccn3)CC2)CN1Cc1ccc(F)cc1 (stereo not drawn) | · | · | · | – | –
CCc1ccc(-n2nc(C)c3c(C)cc(=O)n(CC(=O)Nc4cc(C)ccc4C)c32)cc1 | · | · | – | · | ·
CC[C@H](C)C(=O)O[C@H]1CCC=C2C=C[C@H](C)[C@H](CC[C@@H]3C[C@@H](O)CC(=O)O3)[C@H]21 | 38! | – | – | – | –
O=C(O)c1ccc(N/N=C/c2ccnc3ccccc23)cc1 | 39.9 | – | – | – | –
CCC1(c2ccccc2)C(=O)NCNC1=O | 33 | – | – | – | –
O=S(=O)(Nc1cccc(-c2ccc(N3CCOCC3)nn2)c1)c1ccccc1C(F)(F)F | · | – | – | · | ·
COc1ccc(-c2nc3scc(CCNC(=O)c4cccc(Br)c4)n3n2)cc1 | · | – | – | · | ·
CCOc1cccc(N2C(=O)CC(NNC(=O)c3ccc(Br)o3)C2=O)c1 (stereo not drawn) | 38 | – | – | – | –
Cc1ccc(CN2CCC(c3nc4ccc(Cl)cc4[nH]3)CC2)cc1 | 87 | – | – | – | –
SMILES | D2 antag | D2 ag-1 | D2 PAM-1 | D2 ag-2 | D2 PAM-2
CCOc1ccccc1NC(=O)CSc1nnc2[nH]c(=O)cc(-c3ccccc3)n12 | · | – | – | · | ·
Cn1c(=O)c2c(ncn2CC2OCCO2)n(C)c1=O | 32 | – | – | – | –
O=C(O)c1n[nH]c2c1CCCC2 | 56.9 | – | – | – | –
CC1CCC/C(=C\Nc2ccc(O)cc2)C1=O (stereo not drawn) | – | – | – | – | 53.9
O=C(Nc1ccc(Cc2ccncc2)cc1)C1CCC(N2C(=O)C3CCCCC3C2=O)CC1 (stereo not drawn) | – | – | – | – | –
CC(=O)c1cccc(NC(=O)c2ccc(NC(=O)CC3SC(N4CCCCC4)=NC3=O)cc2)c1 (stereo not drawn) | – | – | – | – | –
COC(=O)CCC(=O)OC1(C)C(=O)C=C2C=C(C3CC3)N(Cc3ccc4c(c3)OCO4)C=C2C1=O (stereo not drawn) | – | – | – | – | 73
O=C(NCc1ccccc1)c1nc(-c2cccs2)no1 | 36.3 | – | – | – | –
O=c1onc(-c2ccc(Cl)cc2Cl)n1-c1cccnc1 | – | – | – | 60 | 59
NC(=O)C1CCN(CC(=O)c2c[nH]c3ccc(F)cc23)CC1 | – | – | – | – | –
O=C(C[n+]1ccc(-c2ccccc2)cc1)Nc1ccc([N+](=O)[O-])cc1 | 36.9 | – | – | – | –
Cc1cccc(C)c1NC(=O)CN1C(=O)C2CC=CCC2C1=O (stereo not drawn) | 57 | – | – | – | –
CCc1ccc2occ(CC(=O)N(Cc3ccccc3)C3CCS(=O)(=O)C3)c2c1 (stereo not drawn) | · | – | – | · | ·
Cc1cc(C)c(OCC(=O)N(Cc2ccccc2)C2CCS(=O)(=O)C2)c(C)c1 (stereo not drawn) | – | – | 44.4 | – | –
COc1ccccc1-c1nnc(SCCOc2ccccc2C)o1 | · | – | – | · | ·
CN(Cc1ccccc1)CC(O)COc1ccc(CNCCCOc2cccnc2)cc1 (stereo not drawn) | – | – | – | – | –
Cc1cc(=O)n(CCCO)c(O)c1C#N | – | – | – | – | ?
COc1cc(NC(=O)CN2Cc3ccccc3C2=O)cc(OC)c1OC | · | – | – | · | ·
O=C(Cc1noc2ccccc12)NNC(=S)Nc1ccc(Cl)cc1 | 48 | – | – | – | –
FC(F)Oc1ccc(N=C2SCC3CCCCN23)cc1 (stereo not drawn) | – | – | 36 | – | –
COc1ccc(/C=C/C(=O)C2CC2)cc1COc1c(C)cccc1C | – | – | · | – | –
Cc1coc2cc3oc(=O)c(CC(=O)NCc4cccc(Cl)c4)c(C)c3cc12 | · | · | – | · | ·
CCN1CCCC1CNC(=O)c1ccc(Sc2ccccc2Cl)c([N+](=O)[O-])c1 (stereo not drawn) | 72 | – | – | – | –
Cc1nc2ccc(NC(=O)c3ccc4ccccc4n3)cc2s1 | – | – | 31.4 | – | –
COc1ccc(CC(=O)NCC2CCCN(Cc3cccc(C(F)(F)F)c3)C2)cc1 (stereo not drawn) | – | – | – | – | –
SMILES | D2 antag | D2 ag-1 | D2 PAM-1 | D2 ag-2 | D2 PAM-2
COc1ccc(-c2noc(CC(=O)Nc3cc(OC)ccc3OC)n2)cc1 | · | – | – | · | ·
COc1ccccc1N1CCN(c2nc3ccc(C(=O)c4ccccc4)cc3n3c(C)nnc23)CC1 | · | – | – | · | ·
CCOC(=O)c1c(C)oc2ccc(N(C(=O)Oc3ccccc3)S(=O)(=O)c3ccccc3)cc12 | · | · | – | · | ·
O=C(CC1SC(N2CCCCC2)=NC1=O)Nc1cccc(C(F)(F)F)c1 (stereo not drawn) | 78.8 | – | – | – | –
COc1cccc2cc(C(=O)NCc3ccccn3)c(=O)oc12 | 44 | – | – | – | –
CC1=CC(C)(C(Cl)Cl)C(C)=CC1=O (stereo not drawn) | – | – | 69.6 | – | –
Cc1cc(Br)ccc1OCCCCN1CCC(C)CC1 | 35 | – | – | – | –
